Reference: PubChem BioAssay AID720504 (National Center for Advancing Translational Sciences (NCATS), 2013)
Several values for one entry are separate records, joined by “and”; a condition that tells them apart may be missing. Equal entries are not always repeated. The campaign covered roughly 360,000 compounds. About 10,000 (2.8%) were called active. Roughly 4% stayed inconclusive and do not appear here. This excerpt belongs to a sample that is enriched for actives. Values without a mark were called inactive. The call rests on the fitted dose curve; in most records, active means well fitted inhibition curve with a large enough effect; inconclusive means small, poorly fitted or top-dose-only effect; inactive means flat fitted curve, though single readings scatter.

Target: Serine/threonine-protein kinase PLK1 (Homo sapiens) (UniProt P53350)
Assay: qHTS for Inhibitors of PLK1-PDB (polo-like kinase 1 - polo-box domain): Primary Screen; further: nearly all actives have a fitted effect of over 65% in size; on max response, negative = inhibition: series mostly up to about 57 µM
Details: Plk1 PBD binding of FITC phosphopeptide, fluorescence polarization
On the % scale 0 is the no-effect control and ±100 the full control effect; potency means the concentration at half of the fitted maximal effect.

Sequence of Serine/threonine-protein kinase PLK1 (Homo sapiens) (P53350 whole entry, looked up, the tested form may be a part): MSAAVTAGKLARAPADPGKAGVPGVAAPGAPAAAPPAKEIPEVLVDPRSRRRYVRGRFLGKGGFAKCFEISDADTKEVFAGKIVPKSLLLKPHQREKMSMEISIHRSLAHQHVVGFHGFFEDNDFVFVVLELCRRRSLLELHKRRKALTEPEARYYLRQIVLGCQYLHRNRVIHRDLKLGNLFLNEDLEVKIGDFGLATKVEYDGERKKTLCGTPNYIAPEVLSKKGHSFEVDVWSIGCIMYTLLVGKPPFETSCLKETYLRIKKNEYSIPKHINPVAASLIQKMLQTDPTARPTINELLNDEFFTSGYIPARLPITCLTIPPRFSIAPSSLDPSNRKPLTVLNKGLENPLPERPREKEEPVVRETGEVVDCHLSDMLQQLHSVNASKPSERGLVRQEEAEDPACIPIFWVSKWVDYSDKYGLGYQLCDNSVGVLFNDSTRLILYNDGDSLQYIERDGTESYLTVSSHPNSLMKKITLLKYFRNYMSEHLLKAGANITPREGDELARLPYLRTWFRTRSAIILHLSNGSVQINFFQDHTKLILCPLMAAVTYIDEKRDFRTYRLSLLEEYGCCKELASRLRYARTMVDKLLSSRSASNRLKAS

SMILES	max response, negative = inhibition	Potency
O=[N+]([O-])c1ccccc1S(=O)(=O)Nc1cccc2cccnc12	-7.49%	–
CCC(C)CN1C(=O)CN(S(C)(=O)=O)CC1(C)C(=O)Nc1ccc2c(c1)OCCO2 (configuration not stated)	-14.3%	–
Cc1ccc(NN=Nc2nc3c([nH]2)c(=O)n(C)c(=O)n3C)cc1	–	23.8 µM (active)
CC(=O)Nc1nc(N(C)C)nc(N(C)C)n1	6.17%	–
CCn1c(CC(=O)Nc2ccc(C)cc2)nnc1SCC(=O)Nc1nc(C)cs1	–	26.7 µM (active)
CCN(CC)c1ncnc2c1ncn2[C@H]1CN(Cc2cccs2)C[C@@H](CO)O1	2.82%	–
COc1ccc(C(NC(=O)C2CCN(CCCc3ccccc3)CC2)c2cccs2)cc1 (configuration not stated)	-15.3%	–
CNC[C@H]1OCc2cnnn2CCCC(=O)N([C@H](C)CO)C[C@@H]1C	-6.68%	–
O=C(CCC(=O)OCc1ccc(Cl)cc1)Nc1ccccc1	-4.01%	–
C#Cc1cc(N2CCN(C(=O)c3ccoc3)CC2)n2nc(-c3cccc(Cl)c3)cc2n1	-12%	–
CCOC(=O)c1ccccc1NC(=O)c1c(N)n(C)c(=O)[nH]c1=O	-13.3%	–
CS(=O)(=O)N1CCCCC1c1cc(C(=O)NCc2ccccc2)no1 (configuration not stated)	-4.51%	–
COc1cncc(-c2cnc3sc(NCCc4ccccn4)nn23)c1	-12.3%	–
CCC(C(=O)NCc1ccc(OC)cc1)n1nc(C)n2c(cc3occc32)c1=O (configuration not stated)	-1.71%	–
NC(=O)CSc1nnc(-c2cccc(S(=O)(=O)N3CCOCC3)c2)o1	-12.4%	–
CCCCCn1nnnc1-c1nc2cc3ccccc3cc2[nH]c1=O	-6.28%	–
CC(C)Oc1ccc(Cc2n[nH]c(=S)n2Cc2ccccc2)cc1Cl	–	16.8 µM (active)
O=C(C[C@H]1CC[C@@H](NC(=O)c2ccncc2)[C@@H](CO)O1)NCC1CC1	-5.23%	–
O=C1NC[C@@H](CCCCN2CCN(CCc3ccc(O)cc3)C(=O)C2=O)N(CC2CCCCC2)C1=O	-8.33%	–
Cc1ccc(NC(=S)NCCc2ccc(Cl)cc2)c(C)c1	-3.36%	–
CC1(C(=O)NS(=O)(=O)C2CC2)CCCN(C(=O)CSc2ccccc2)C1 (configuration not stated)	-7.19%	–
COCc1cccc(-c2csc(C(O)c3ccc(F)cc3)n2)c1 (configuration not stated)	-9.74%	–

SMILES	max response, negative = inhibition	Potency
N#Cc1ccc(-c2ccc3nccn3c2)cc1	-5.23%	–
C[C@H]1CN([C@@H](C)CO)C(=O)c2cc(-c3ccccc3F)cnc2O[C@H]1CN(C)C(=O)C1CCOCC1	-20.8%	–
CC(C)(C)NS(=O)(=O)c1ccc(NC(=O)NC2CCCCC2)cc1	-9.85%	–
CC(C)C[C@@H](COCc1ccc(Cl)cc1)N1CCN(C(=O)c2ccc(Cl)cc2Cl)CCC1=O	-7.05%	–
C=CCN1CCN(c2ccncc2S(=O)(=O)N2CCN(C)CC2)CC1	-10.5%	–
CC1=NN(C(N)=S)C(=O)C1N=Nc1cc(Cl)ccc1Cl (configuration not stated)	–	26.7 µM (active)
CCn1c(SCC(=O)NC2=NCCS2)nnc1C(C)NC(=O)c1ccccc1F (configuration not stated)	-16.2%	–
CCOC(=O)C(Sc1ncc(C#N)c(N)n1)C(C)C (configuration not stated)	–	11.9 µM (active)
CCOc1ccc(N(CC(=O)OC)S(=O)(=O)c2c(C)noc2C)cc1	–	26.7 µM (active)
CCOC(=O)c1c(NC(=O)C2CC=CCC2C(=O)O)sc(C)c1CC (configuration not stated)	–	26.7 µM (active)
COc1ccc(Br)c(Cn2c(C)c(C(=O)NCc3cccs3)sc2=O)c1	8.23%	–
CC(C)C[C@H]1CNC(=O)C(=O)N1C[C@@H]1CCCN1C[C@H](Cc1ccccc1)N1C[C@H](CC(C)C)N(CC2CCCCCC2)C(=O)C1=O	2.6%	–
CCNC(=O)C1(C)CCN(Cc2ccc(C(=O)OCC)o2)C1 (configuration not stated)	3.81%	–
CCCCCCN1CCN(C2CN(Cc3cn(Cc4ccc(F)cc4)nn3)S(=O)(=O)C2)CC1 (configuration not stated)	3.67%	–
O=C(Oc1ccccc1C(=S)N1CCCCC1)c1cc([N+](=O)[O-])cc([N+](=O)[O-])c1	–	2.12 µM (active) and 2.67 µM (active)
CC(C)CN1CCC1(C)C(=O)Nc1ccc(OC(F)F)cc1 (configuration not stated)	-0.833%	–
O=C(NCCCCO)C(F)(F)C(F)(F)C(F)(F)C(=O)NCCCCO	–	18.9 µM (active)
O=C(c1ncn2c1c(=O)[nH]c1ccccc12)N1CCc2ccccc2C1	6.5%	–
CC(Sc1nnc2c(n1)C1CCC2(C)C1(C)C)C(=O)Nc1ccccc1 (configuration not stated)	1.59%	–
O=C(COc1ccccc1)Nc1ccc(F)cc1	-17.9%	–
COc1ccc(C(=O)N2CCC(C(=O)Nc3ccc(C)cc3)CC2)cc1	–	3.36 µM (active)
CC(=O)Nc1cc(-c2ccccc2F)cn2c(-c3cccc(C(F)(F)F)c3)cnc12	-1.88%	–

SMILES	max response, negative = inhibition	Potency
CC1(C(=O)NCc2ccccc2)CN(S(C)(=O)=O)CC(=O)N1CC(F)(F)F (configuration not stated)	3.31%	–
O=C(NC(c1ccc(Cl)cc1)c1cnccn1)C1CCN(Cc2ccc(Cl)cc2)CC1 (configuration not stated)	2.32%	–
COc1cccc(-c2cc3nc(NCCOc4ccccc4Cl)n(C)c(=O)c3s2)c1	-5.38%	–
Cn1cc(CCC(=O)NC2CC2)c2ccccc21	-19.7%	–
O=C(Nc1cccc2ccccc12)c1[nH]c(-c2ccccc2)c2c1C(=O)N(C1CC1)C2=O	-21.7%	–
CCOc1cc(/C=N/O)ccc1OCc1ccccc1F	5.59%	–
O=C(NCc1cccnc1)c1cc(C2CCCN(C(=O)CCCc3ccccc3)C2)on1 (configuration not stated)	7.06%	–
O=C(COc1ccc(Br)cc1)OCC(=O)c1ccc[nH]1	-8.67%	–
Cc1ccc(C(=O)N2CCCCCC2)cc1Br	–	26.7 µM (active)
CCNC(=O)c1cc2c(c(-c3cccc(-c4cncnc4)c3)n1)[C@H](CCO)N(C(C)=O)C2	-4.29%	–
Cc1nn(-c2ccccc2)c2c1C(c1ccc(F)cc1)C(C#N)=C(N)O2 (configuration not stated)	–	23.8 µM (active)
CN(C)CCNC(=O)c1ccc(-c2cn3c(-c4ccc(Oc5ccccc5)cc4)cnc3cn2)cc1	-16.6%	–
CN1CCN(CCCCOc2ccccc2-c2ccccc2)CC1	-11.3%	–
O=C(NCCS(=O)(=O)N1CCN(c2ccccc2)CC1)c1cc(=O)c2ccccc2o1	-10.4%	–
CCN(CC)C(=O)C1CCCN(Cc2cccc(Cl)c2)C1 (configuration not stated)	-16.8%	–
COc1ccc2[nH]cc(CCN3C(=O)c4ccc(C(=O)O)cc4C3=O)c2c1	-13.3%	–
Clc1cccc(Cc2c(-c3cccc(Cl)c3)nc3ccc(Cl)cn23)c1	-13.7%	–
CC1(C(=O)NCc2ccc3c(c2)OCO3)CCN1CCc1ccccc1 (configuration not stated)	2.52%	–
CC(=O)C[C@@H]1OC[C@H](C)N1S(=O)(=O)c1ccc(C)cc1	-5.26%	–
CCCNC(=O)c1ccc(Cl)c(Cl)c1	–	21.2 µM (active)
CCOc1cc(C)ccc1OCc1nnc(SCC(=O)Nc2cccc(C(=O)O)c2)n1-c1ccccc1	-7.97%	–
CC(C)Nc1ncnc2c1ncn2[C@H]1CN(Cc2ccncc2)C[C@@H](CO)O1	0.157%	–

SMILES	max response, negative = inhibition	Potency
CO[C@@H]1CN(C)C(=O)c2cc(NC(=O)Nc3cc(F)ccc3F)ccc2OC[C@H](C)N(C(=O)c2ccccn2)C[C@@H]1C	-4.19%	–
CCCCN1C(=O)C(CC(=O)NC(c2ccccc2)c2ccccc2)CC(C(=O)N2CCOCC2)=C1C (configuration not stated)	-4.16%	–
O=C(c1ccc(C(F)(F)F)cc1)C1CCCN(C(=O)c2csnn2)C1 (configuration not stated)	2.18%	–
COc1ccc(/C=N/NC(=O)C(C)N(c2ccc(OC)cc2)S(C)(=O)=O)cc1 (configuration not stated)	–	26.7 µM (active)
O=S(=O)(NC1CC1)c1ccc(Cl)cc1	-11.6%	–
COC(=O)c1nc(NC(=O)c2ccc(F)cc2)n[nH]1	–	15 µM (active)
O=C(Nc1ccccc1)c1ccccc1Br	-3.61%	–
O=S1(=O)CC(N2CCN(CCO)CC2)CN1Cc1cn(Cc2cccc(Cl)c2)nn1 (configuration not stated)	-6.24%	–
Cc1ccccc1S(=O)(=O)NC(=O)C1(C)CCN1C(=O)C1(c2ccc(Cl)cc2)CC1 (configuration not stated)	3.44%	–
O=C(Oc1ccc(F)cc1)N1CCOCC1	-11.5%	–
O=C(NNS(=O)(=O)Cc1ccccc1)c1ccc([N+](=O)[O-])cc1	-14.2%	–
O=C(Cc1ccc(Br)cc1)N1CCN(c2ccccn2)CC1	–	29.9 µM (active)
COc1ccc(NC(=O)C[C@H]2C(=O)N(CCc3ccccc3)C[C@@H]2C)cc1	-7.3%	–
Cc1nc(-c2ccccc2)sc1C(=O)/C=C/N(C)C	–	29.9 µM (active)
COc1ccc2cc1Oc1ccc(cc1)C[C@H]1c3cc(c(OC)cc3CCN1C)Oc1c(O)c(OC)cc3c1[C@H](C2)N(C)CC3	-6.01%	–
Cc1ccc(NC(=O)C(=O)NCC2CCN(C(=O)c3cccc([N+](=O)[O-])c3)CC2)cc1	–	29.9 µM (active)
O=C(CNc1ccc(F)cc1F)NC(=O)NCc1ccco1	-20.1%	–
COc1ccc(CC(N)c2csc(NC(=O)NC(c3ccccc3)c3ccccc3)n2)cc1 (configuration not stated)	-3.78%	–
COc1cccc(OC)c1C(=O)NC(=S)Nc1ccc(N2CCOCC2)c(Cl)c1	-8.56%	–
COc1ccc(NC(=O)c2sc(=O)n(Cc3ccc(S(=O)(=O)N(C)C)cc3)c2C)cc1	-0.145%	–
Cc1csc(NC(=O)Nc2ccccc2[N+](=O)[O-])n1	3.11%	–
